The source of these data is PubChem BioAssay (NCI).

Common to all, as to test: NCI-60 one-dose screen, 48 h (100 = growth as untreated, 0 = no growth, -100 = all killed)
Conditions in all cases: 10 µM unless noted

Assay [1] relates to NCI-H23 lung.
The test system of assay [2] is NCI-H226 lung.
Assay [3] relates to NCI-H322M lung.
Assay [4] deals with HOP-62 NSCLC.
Assay [5] has as its system NCI-H460 lung.
Assay [6] has as its system HOP-92 NSCLC.
For assay [7], the system named is NCI-H522 lung.
Assay [8] deals with A549/ATCC NSCLC.
Assay [9] has as its system 786-0 renal.
In assay [10] the test system is COLO 205 colon.
The subject of assay [11] is DU-145 prostate.
The subject of assay [12] is K-562 leukemia.
For assay [13], the system named is MALME-3M melanoma.
Assay [14] deals with MDA-MB-231 breast.
For assay [15], the system named is RXF 393 renal.
In assay [16] the test system is SF-268 CNS.
For assay [17], the system named is SF-295 CNS.
The subject of assay [18] is UACC-257 melanoma.
For assay [19], the system named is M14 melanoma.
Assay [20] has as its system SF-539 CNS.

This is part of a sample that, as a whole, favours compounds with a hit. Of some 83,000 tested, about 20% had one in any assay.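 Growth was measured after 48 h exposure to one concentration of compound in 96-well plates. Values under 10 count as active.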 A number with no mark means an inactive call. Activity calls are given as the source filed them.

Regarding `C=C1CCC2C3(C)COC(c4cccc(Cl)c4)OC3CCC2(C)C1/C=C/C1=CCOC1=O` (centres undefined), the growth was 38.2% in [1]; 61% in assay [2]; 90.2% in assay [3]; 76.7% in assay [4]; 36.2% in assay [5]; 98.2% in assay [6]. Besides, the growth in assay [7] was 57.8%; in [8] it was 58.4%; in assay [9], 65.9%; in [10], 106%; in assay [11] it was 79.1%; in [12], 24.3%. Besides, the growth in assay [13] was 84.6%; in [14] it was 80.1%; in assay [15] it was 80.9%; in [16] it was 83.7%; in [17], 45.7%; in assay [18] it was 57.4%. Moreover, in assay [19], the growth was 83.6%.
For `CCCCNc1ccc2c3c1cccc3c(=O)n1c3ccccc3nc21`, the growth in [1] is 60%; in assay [2], 73.7%; in assay [3], 93.5%; in assay [4] it was 81.9%; in assay [5], 48.3%; in assay [6], 61.2%. Further, the growth in assay [7] is 71.9%; in assay [8] it was 76.6%; in [9], 102%; in assay [10] it was 85.4%; in assay [11], 99.4%; in [12], 78.8%. The growth was 89.3% in assay [13]; 79.8% in assay [14]; 104% in [15]; 101% in assay [16]; 103% in assay [20]; 93.1% in assay [19].
As for `CCN(CC)CCCC(C)N/C(=C1\C(=O)NC(=O)\C1=C(/NC(C)CCCN(CC)CC)c1cccc(OC)c1)c1cccc(OC)c1` (centres undefined), the growth was -22% (active) in assay [1]; -21.3% (active) in [2]; -49.6% (active) in assay [3]; -6.86% (active) in [4]; -38.1% (active) in assay [5]; -1.22% (active) in assay [6]. In addition, the growth in assay [7] was -74.9% (active); in assay [8], -52.9% (active); in assay [9], 9.02% (active); in [10], -62.9% (active); in assay [11], 4.62% (active); in assay [12] it was -24.6% (active). For the same compound, the growth was -84.2% (active) in [13]; -50.9% (active) in assay [14]; -20.8% (active) in assay [15]; -24% (active) in assay [16]; -80.6% (active) in assay [20]; -75.1% (active) in assay [19].
In the case of `COc1cc(C2CC(=O)c3c(C)nn(-c4nc5ccccc5[nH]4)c3C2)cc(OC)c1OC` (centres undefined), the growth was 86% in [1]; 65.9% in assay [2]; 67.8% in [3]; 32.3% in assay [4]; 73.7% in [5]; -3.61% (active) in assay [6]. Further, the growth in assay [7] was 31.6%; in [8], 59.5%; in assay [9] it was 23.8%; in assay [10] it was 126%; in assay [11], 85%; in assay [12] it was 71.7%. Moreover, the growth in assay [13] was 75.1%; in assay [14], 29.5%; in [15], 30.3%; in [16], 7.82% (active); in assay [17], 64.7%; in assay [18], 98.7%. Besides, in [19], the growth is 102%.
Regarding `NC1=CSC2=N/C(=C\c3ccc(Cl)cc3)C(=O)N12`, the growth in [1] was 72.6%; in assay [2], 80.3%; in assay [3], 95.7%; in assay [4], 83.5%; in assay [5], 62.1%; in [6], 69.5%. Moreover, the growth is 33.8% in assay [7]; 74.2% in assay [8]; 81.4% in assay [9]; 90% in assay [10]; 77.9% in [11]; 40.1% in assay [12]. Further, the growth in [13] is 64.9%; in assay [14] it was 83.2%; in assay [15] it was 65.7%; in assay [16] it was 90.4%; in assay [20], 90.4%; in assay [19] it was 76.8%.
As to `O=C(CN1CCN(c2cc3c(cc2F)c(=O)c(C(=O)O)cn3C2CC2)CC1)Nc1nc(-c2ccc(Cl)cc2)cs1`, the growth in assay [1] was 16.5%; in [2], 43.3%; in assay [3] it was 28.1%; in assay [4], 25.7%; in assay [5] it was 6.86% (active); in assay [6] it was -5.35% (active). For the same compound, the growth in [7] was 6.46% (active); in assay [8] it was 11.4%; in [9], 29.1%; in [10], 63.2%; in [11], 32%; in assay [12], 25.3%. Besides, the growth in assay [13] is 31.6%; in assay [14] it was 24.6%; in [15], 23.3%; in assay [16], 29.7%; in [17], 10.8%; in [18], 7.83% (active). In assay [19], the growth is 27.5%.
`O=C1Nc2ccccc2C12CC(c1ccc(Cl)cc1)=NN2` (centres undefined): the growth was 101% in assay [1]; 86.6% in [2]; 110% in assay [3]; 104% in [4]; 97.9% in [5]; 74.3% in assay [6]. Further, the growth is 90.1% in [7]; 82.2% in assay [8]; 100% in assay [9]; 108% in assay [10]; 115% in assay [11]; 94.5% in [12]. In addition, the growth in [13] is 105%; in assay [14] it was 89.8%; in assay [15], 99.4%; in [16], 106%; in [20] it was 99.2%; in [19], 98.7%.
